Screening data deposited in PubChem by National Center for Advancing Translational Sciences (NCATS).
A selection: hits, their analogues and other compounds. The true share with any hit is near 2.1%.
D2 ag-1: Beta-Arrestin HTS for Positive Allosteric Modulators of the Human D2 Dopamine Receptor: Agonists; hit rate 0.084% among 360,000; AID 624465, 2012; DiscoveRx PathHunter D2 beta-arrestin, luminescence, 90 min; 100% = 57 uM dopamine signal; activation, % (no concentration beside the values); D(2) dopamine receptor (Homo sapiens), P14416; in the data active = activation above about 40%; inconclusive = between about 15% and that limit
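DiscoveRx PathHunter D2 beta-arrestin cells (2,100/well) attached overnight, then compound-stimulated 90 min at 37 C in HBSS/10 mM HEPES/0.1% Tween-20 buffer; beta-galactosidase complementation read by luminescence after 1 h at ambient temperature. Dopamine 57 uM final (EC100) as control.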
D2 ag-2: HTS Assay for Allosteric Agonists of the Human D2 Dopamine Receptor: Primary Screen for Agonists; D(2) dopamine receptor (Homo sapiens), P14416; HEK293 T-REx D2 cells, calcium flux agonist mode; activation, % at 2 µM; hit rate 0.53% among 340,000; AID 485358, 2010;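 active = activation over 3 SD above normal in the single-dose calcium agonist read, cut at about 30% in these data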; also: 0% is about no effect
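Calcium-flux readout, 1 cycle/sec over 180 s following compound pin transfer, in inducible HEK293 Trex D2 cells (force-coupled); dopamine controls included. Positive calcium responses during this window marked compounds as potential agonists.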
D2 antag: HTS Assay for Allosteric Antagonists of the Human D2 Dopamine Receptor: Primary Screen for Antagonists. D(2) dopamine receptor (Homo sapiens), P14416. HEK293 TREx D2 cells, calcium flux, dopamine EC80. hit rate 2% among 340,000. inhibition, % at 10 µM. AID 485344, 2010; in the data active = inhibition above about 30%; inactive = below that, where a call was filed; also: 0% is about no effect
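Measurement of antagonist activity uses fluorescent calcium dye in inducible HEK293 T-REx D2 cells: 10 s baseline, compound addition with 180 s read, EC80 dopamine addition with a further 180 s read.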
D2 PAM-1: HTS Assay for Positive Allosteric Modulators of the Human D2 Dopamine Receptor: Primary Screen for Potentiators; D(2) dopamine receptor (Homo sapiens), P14416; potentiation, % at 10 µM; hit rate 0.34% among 340,000; AID 485347, 2010; HEK293 T-REx D2, calcium flux, EC20 dopamine potentiation;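 active = potentiation over 3 SD above the plate norm, cut at about 30% in these data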; also: 0% is about no effect
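Using a no-wash calcium dye in inducible, force-coupled HEK293 Trex cells expressing D2, we tracked fluorescence each second for 180 s after compound, then for 180 s after EC20 dopamine to detect augmented signalling.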
LDHA inh: qHTS assay for inhibitors of human lactate dehydrogenase | purified LDHA, NADH/diaphorase-resazurin fluorescence; active compounds read low | activity change, % (values are at about 110 or 230 µM) | L-lactate dehydrogenase A chain (Homo sapiens), P00338 | hit rate 0.15% among 480,000; in the data active = activity change below about -30%; inconclusive = mostly about -25% to -30%;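 also: plate controls were DMSO wells for no effect and wells without enzyme for full effect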
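Human LDH5 at 2 nM final in Tris HCl pH 7.4 with 0.06 mM NADH and 0.2 mM pyruvate, reacted 5 minutes at room temperature. Remaining NADH coupled via diaphorase/resazurin; resorufin fluorescence read at 0 and 20 minutes, normalized to enzyme-free and DMSO wells.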
D2 PAM-2: Beta-Arrestin HTS for Positive Allosteric Modulators of the Human D2 Dopamine Receptor: Potentiators. potentiation, % (concentration not given with the values). D(2) dopamine receptor (Homo sapiens), P14416. hit rate 0.23% among 360,000. DiscoveRx D2 beta-arrestin cells, luminescence, 90 min; 100% = 57 uM dopamine signal; in the data active = potentiation above about 50%; inconclusive = mostly about 30% to 49%
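PathHunter beta-arrestin assay in DiscoveRx D2 cells. Compounds were added with an EC20 of dopamine (50 nM final) for 90 min at 37 deg C. Luminescence was read 1 h after detection reagent, with 57 uM dopamine as the EC100 control.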
D3 arrestin ag: qHTS of D3 Dopamine Receptor Agonist: D3 Dopamine Receptor B-arrestin Agonist Confirmatory Assay | shares compounds with D2 ag-2 | AID 720506, 2013 | hit rate 4% among 2,300 | DiscoveRx D3 beta-arrestin cells, luminescence, 90 min | Potency, µM (titrated, usually from 76.9 µM), without a hit: top-dose activation, actives largely listed as activators;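 also: potency is read from the fitted curve at half-maximal effect; 100% = dopamine control response; nearly all actives have a fitted effect of over 70% in size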
Target sequence (P35462 whole entry, looked up): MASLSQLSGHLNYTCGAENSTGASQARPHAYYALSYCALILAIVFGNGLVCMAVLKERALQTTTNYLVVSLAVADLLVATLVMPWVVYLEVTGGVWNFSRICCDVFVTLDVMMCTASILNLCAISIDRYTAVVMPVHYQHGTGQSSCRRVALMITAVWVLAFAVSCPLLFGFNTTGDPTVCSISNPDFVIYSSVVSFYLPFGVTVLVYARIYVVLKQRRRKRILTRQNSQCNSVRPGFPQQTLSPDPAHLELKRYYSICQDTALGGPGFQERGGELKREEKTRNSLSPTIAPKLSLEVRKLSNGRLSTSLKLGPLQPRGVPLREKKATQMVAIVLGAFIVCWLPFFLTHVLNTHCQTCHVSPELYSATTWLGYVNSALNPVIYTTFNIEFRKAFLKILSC
D2 ag-3: qHTS of D3 Dopamine Receptor Agonist: D2 Dopamine Receptor B-arrestin Agonist Counterscreen; shares compounds with D2 ag-2; Potency, µM (highest dose often 76.9 µM), without a hit: top-dose activation, hits mostly activators; hit rate 5.9% among 2,300; DiscoveRx PathHunter D2 beta-arrestin, luminescence, 90 min; response scale: percent relative to full dopamine signal; also: potency is read from the fitted curve at half-maximal effect; % of control where 0% means no effect; nearly all actives have a fitted effect of over 70% in size
The depositor's hits bear a star; ? = inconclusive; · = not tested or not shown; ! = a repeat was not active. Unless noted, calls follow the shape of the dose curve; as a rule, active = well fitted activation curve with a large enough effect; inconclusive = small, poorly fitted or top-dose-only effect; inactive = flat fitted curve, though single readings scatter.

SMILES	D2 ag-1	D2 ag-2	D2 antag	D2 PAM-1	LDHA inh	D2 PAM-2	D3 arrestin ag	D2 ag-3
O=C(NC1(Cc2ccccc2)CCN(CCc2cccs2)C1=O)c1ccccc1 (stereo not drawn)	4.3	-0.4	-0.3	9.6	0.4	-4.1	-11.3%	-3.6%
CCN(CC)CCCNC(=O)c1cc2c(-c3cccc(OC)c3)nn(C)c2s1	0.1	0.3	-27.9	-2.4	-0.5	-49.4	·	·
COc1cc(C)c(NC(=O)C(=S)NCCc2ccccc2)cc1C	1.5	5.4	-10.8	9.2	-0.3	1.2	9.6%	23.9%
O=C(NCCNC(=O)c1ccco1)c1ccco1	-4.2	-3.0	-1.8	·	-12.1	1.1	·	·
CCCN(CCC)CCNC(=O)CN1C(=O)COc2ccc(S(=O)(=O)N3CCOCC3)cc21	2.8	37.5*	14.6	-16.2	-0.7	-9.9	-7.5%	8.3%
CC(=NCCc1c(C)[nH]c2ccc(C)cc12)C1=C(O)CC(c2ccccc2)CC1=O (stereo not drawn)	-12.2	5.2	4.1	-9.9	-0.6	-15.1	·	·
O=C(CCc1nnc2n(Cc3ccccc3Cl)c(=O)c3ccccc3n12)NCCCN1CCOCC1	-0.7	1.2	-8.2	-4.9	-2.9	-9.8	·	·
CCOc1ccccc1NC(=O)/C=C/c1ccc2ccccc2n1	·	·	·	·	0.4	·	·	·
c1ccc2c(C3CCO3)cccc2c1 (stereo not drawn)	-2.0	·	·	·	-0.7	-5.6	-0.2%	-3.0%
COc1cccc(CNC(=O)CCC2CCCN(C(=O)c3cc(C4CC4)[nH]n3)C2)c1 (stereo not drawn)	0.5	0.3	63.0*	13.8	0.2	2.1	-2.0%	0.3%
Cc1ccc(C(NC(=O)Cc2cccs2)C(=O)Nc2ccc3c(c2)OCCO3)cc1 (stereo not drawn)	·	·	·	·	-14.9	·	·	·
CC(=O)N1CCN(C(=O)COC(=O)COc2c(C)cc(C)cc2C)CC1	0.2	-0.6	21.3	2.3	0.5	-10.3	-4.7%	-1.1%
C=CCn1c(SCCCC)nc(O)cc1=O	-1.8	14.9	30.8*!	-11.6	-4.1	-7.4	0.9%	-0.6%
COc1cc(CCc2ccccc2)c(C(=O)O)c(O)c1CC=C(C)C	12.4	·	·	·	2.7	-0.8	·	·
CCOC(=O)c1sc(NC(=O)CSCc2c(C)noc2C)nc1C	10.4	-0.9	-7.2	1.4	-9.5	-3.1	-5.4%	-4.2%
COc1ccc(N2CCN(C(=O)CCCNC(=O)Cn3cnc4sc(C)c(C)c4c3=O)CC2)cc1	-4.1	44.5*	-3.7	-21.6	-0.1	-7.8	-0.9%	5.7%
CCOc1ccc(Nc2nc(N)nc(CN3CCN(c4ccccc4F)CC3)n2)cc1	8.5	48.4*	33.0*	-18.4	3.2	-3.2	15.2%	?
COc1ccccc1NC(=O)Nc1ccc(N2CCOCC2)cc1	-1.9	0.5	4.4	-23.1	-2.9	-4.4	·	·
COc1cccc(-n2cc(CNCc3cn(C)nc3-c3ccccc3F)cn2)c1	66.2*	78.7*	84.7*	-21.5	-1.2	24.4	6.31µM*	12.6µM*
N#CCCn1c(SCC(=O)N(C2CCCCC2)C2CCS(=O)(=O)C2)nc2ccccc21 (stereo not drawn)	·	·	·	·	2.7	·	·	·
CCOC(=O)C1=C(C)N=c2s/c(=C3/C(=O)Nc4ccccc43)c(=O)n2C1c1ccc(C)cc1 (stereo not drawn)	-4.6	-0.9	-5.5	2.8	-7.6	-17.7	·	·
